Here are results for eight molecules from PubChem BioAssay (Tox21).

Results filed as inconclusive are left out. Activity calls are given as the source filed them. Unless noted, calls come from the whole dose curve; as a rule, active = well fitted curve in the direction sought with a large enough effect in the repeat runs; inconclusive = weak or mixed curves; inactive = no such curve, though single readings can be large; an effect the other way counts as inactive or inconclusive.

Assay [1] in a line: qHTS assay to identify small molecule agonists of the estrogen receptor alpha (ER-alpha) signaling pathway in the presence of an antagonist - cell viability counter screen (AID 1259386).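 Note: series mostly up to about 92 µM; cells exposed to compounds for 22 h at 37 °C before the viability read; nearly all actives have a fitted effect of over 30% in size.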 Put shortly:
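ICI-182,780 at 10.0nM final accompanies the compound titration (15 concentrations, 22hr, 37C) on VM7Luc4E2 cells. The CellTiter-Fluor fluorescence readout runs in the same wells as the luciferase assay.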
For orientation: qHTS replaces the single test concentration by a dilution series.

In assay [2] the target is Progesterone receptor (Homo sapiens) (UniProt P06401). In words: qHTS assay to identify small molecule agonists of the progesterone receptor (PR) signaling pathway (AID 1346784; calls by dose curve; note: nearly all actives have a fitted effect of over 30% in size; note: potency is the fitted concentration of half-maximal effect). In outline:
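Beta-lactamase reporter read-out: after 16 hr compound treatment at 37C and a further 2 hr at room temperature with LiveBLAzer B/G FRET substrate, fluorescence was measured in PR-UAS-bla HEK 293T cells grown in 2% charcoal-stripped serum.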

The nature of assay [3]: qHTS assay to identify small molecule antagonists of the progesterone receptor (PR) signaling pathway - cell viability counter screen (AID 1346798). Note: nearly all actives have a fitted effect of over 50% in size. Note: potency is the fitted concentration of half-maximal effect. In outline: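 HEK293T PR-UAS-bla, 2% charcoal-stripped FBS; 4 hr pre-plate; cpd + R5020, 16 h 37C; LiveBLAzer read first; then CellTiter-Glo 30 min RT, luminescence.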
Assay [4] in a line: qHTS assay to identify small molecule antagonists of the TGF-beta/Smad signaling pathway - cell viability counter screen (AID 1346824). Note: nearly all actives have a fitted effect of over 50% in size. In outline: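 SBE-bla HEK 293T cells, incubated overnight, then compound plus 0.25 ng/mL TGF-beta1 (stock added) for 5 hr at 37 C. Viability was read in the same wells by CellTiter-Glo luminescence after 30 min at room temperature.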
Assay [5] is described as follows: qHTS assay to identify small molecule agonists of the TGF-beta/Smad signaling pathway - cell viability counter screen (AID 1346829). Note: top concentration of the series differs between compounds; nearly all actives have a fitted effect of over 45% in size. In outline:
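Here the cytotoxicity of library compounds is measured in SBE-bla HEK 293T cells treated for 5 hr, using CellTiter-Glo added to wells already read for the beta-lactamase reporter.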

Assay [6] in a line: qHTS assay to identify small molecule agonists of the TGF-beta/Smad signaling pathway (AID 1346859; active = well fitted activation curve with a large enough effect in the signal ratio in the repeat runs, not every such curve was filed as active; the % refers to the signal ratio; note: series mostly up to about 77 µM). In outline: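 SBE-bla HEK 293T, 4,000 cells/well, plated o/n; cpd in DMSO, 5 hr, 37 C/5% CO2; B/G FRET substrate 2 hr RT; ex 405, em 460/530 nm.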
Assay [7] in a line: Human pregnane X receptor (PXR) small molecule agonists, qHTS cell viability counter screen (AID 1346977). Note: nearly all actives have a fitted effect of over 50% in size. Put shortly:
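PXR-Luc HepG2, 2,000 cells/well, 5% charcoal-stripped FBS; 5hr settle; cpd 24hr, 37C/5% CO2; CellTiter-Fluor at 23hr, read 1hr later (fluorescence).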

A short description of assay [8]: Caspase-3/7 induction in HepG2 cells by small molecules, qHTS assay (AID 1346978). Note: nearly all actives have a fitted effect of over 15% in size. In outline: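 Wild-type HepG2 cells, 2,000/well, settled 5 hr at 37 C and 5% CO2, then compound-treated for 17 hr; caspase-3/7 activity read by luminescent Caspase-Glo 3/7 after 30 min at room temperature.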
Assay [9] in a line: Caspase-3/7 induction in CHO-K1 cells by small molecules, qHTS cell viability counter screen (AID 1346979). Note: nearly all actives have a fitted effect of over 35% in size. In outline:
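Cells (CHO-K1, wild type) are plated at 1,500 per well and incubated 5hr. Test compounds in DMSO are then pinned in, followed by 16hr at 37C and 5% CO2. Viability is read by CellTiter-Fluor fluorescence after 1hr.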

A short description of assay [10]: Caspase-3/7 induction in CHO-K1 cells by small molecules, qHTS assay (AID 1346980). Note: nearly all actives have a fitted effect of over 15% in size. In outline:
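Wild-type CHO-K1 cells exposed to compounds for 17hr at 37 C, 5% CO2. Caspase-3/7 activity then measured by Caspase-Glo 3/7 luminescence after 30min at room temperature.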

Assay [11] can be described thus: Caspase-3/7 induction in HepG2 cells by small molecules, qHTS cell viability counter screen (AID 1346981). Note: series mostly up to about 92 µM; nearly all actives have a fitted effect of over 30% in size. Put shortly:
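Multiplexed with the caspase-3/7 assay: HepG2 cells, 16 hr compound treatment, CellTiter-Fluor viability detection by fluorescence.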

For assay [12], the target named is Nuclear receptor subfamily 1 group I member 2 (Homo sapiens) (UniProt O75469). In words: Human pregnane X receptor (PXR) small molecule agonists, qHTS assay (AID 1346982). Note: nearly all actives have a fitted effect of over 35% in size. In outline:
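We seeded PXR-Luc HepG2 cells in assay medium containing 5% charcoal-stripped FBS, added compounds 5 hr later, incubated 24 hr, and read luminescence with ONE-Glo reagent.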

The nature of assay [13]: qHTS assay to identify small molecule agonists of the progesterone receptor (PR) signaling pathway - cell viability counter screen (AID 1346799; calls by dose curve; note: nearly all actives have a fitted effect of over 45% in size). In outline:
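Luminescence from CellTiter-Glo, added after the beta-lactamase FRET read in the same wells, gave cytotoxicity in PR-UAS-bla HEK293T cells treated with compounds for 16 hr at 37C.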

Assay [14] has as its target Acetylcholinesterase (Homo sapiens) (UniProt P22303). In words: Acetylcholinesterase (AChE) small molecule antagonists: colormetric cell-based qHTS assay (AID 1347395; calls by dose curve; note: nearly all actives have a fitted effect of over 30% in size; note: potency is the fitted concentration of half-maximal effect). Put shortly:
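Colorimetric read-out: DTNB detects thiocholine released when cellular AChE in SH-SY5Y cells hydrolyses acetylthiocholine. Cells attached overnight, received compound for 30 min at 37 C, then substrate mix for 90 min at 37 C.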

The target of assay [15] is Thyrotropin-releasing hormone receptor (Homo sapiens) (UniProt P34981). The assay can be described thus: qHTS assay to identify small molecule antagonists of the thyrotropin-releasing hormone receptor (TRHR) signaling pathway (AID 1346877; active = well fitted inhibition curve with a large enough effect in the repeat runs, not every such curve was filed as active; note: series mostly up to about 51 µM). In outline: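 Screening used HEK293 cells engineered with TRHR, with a brief 5 min room-temperature compound exposure preceding addition of TRH to 1 nM. The read-out was kinetic calcium-dye fluorescence, concentration-response from 15 doses in triplicate.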
Sequence of Thyrotropin-releasing hormone receptor (Homo sapiens) (P34981 whole entry, looked up): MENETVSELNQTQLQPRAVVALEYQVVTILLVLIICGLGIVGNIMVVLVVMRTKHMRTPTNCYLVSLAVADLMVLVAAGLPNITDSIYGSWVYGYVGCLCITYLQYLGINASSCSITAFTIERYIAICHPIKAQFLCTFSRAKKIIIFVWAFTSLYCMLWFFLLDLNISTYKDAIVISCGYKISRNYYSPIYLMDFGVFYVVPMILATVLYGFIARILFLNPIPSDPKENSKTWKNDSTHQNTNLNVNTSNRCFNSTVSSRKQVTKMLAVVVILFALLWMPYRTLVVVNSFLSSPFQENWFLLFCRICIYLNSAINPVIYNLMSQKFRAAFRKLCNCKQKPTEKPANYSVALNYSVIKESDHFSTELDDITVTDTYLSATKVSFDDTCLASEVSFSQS

For assay [16] the target is unchanged. In words: qHTS assay to identify small molecule agonists of the thyrotropin-releasing hormone receptor (TRHR) signaling pathway (AID 1346891; calls by dose curve; note: series mostly up to about 58 µM). In outline: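 Intracellular calcium rise, read as fluorescence every second for 3 min, served as the agonist signal in dye-loaded HEK293 cells expressing TRHR; each compound ran at 15 concentrations in triplicate.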

Sequence of Nuclear receptor subfamily 1 group I member 2 (Homo sapiens) (O75469 whole entry, looked up): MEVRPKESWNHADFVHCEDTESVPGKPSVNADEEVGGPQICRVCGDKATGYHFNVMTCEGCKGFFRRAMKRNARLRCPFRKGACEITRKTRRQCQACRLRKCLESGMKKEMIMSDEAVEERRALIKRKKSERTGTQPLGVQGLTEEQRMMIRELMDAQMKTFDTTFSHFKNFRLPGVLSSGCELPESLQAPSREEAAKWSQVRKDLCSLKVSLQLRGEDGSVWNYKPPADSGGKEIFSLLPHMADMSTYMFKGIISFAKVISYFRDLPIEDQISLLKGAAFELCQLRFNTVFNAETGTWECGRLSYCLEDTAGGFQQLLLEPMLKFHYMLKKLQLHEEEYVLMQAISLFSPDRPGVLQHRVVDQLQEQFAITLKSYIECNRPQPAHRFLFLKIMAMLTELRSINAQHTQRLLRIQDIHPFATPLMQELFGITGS
Sequence of Acetylcholinesterase (Homo sapiens) (P22303 whole entry, looked up): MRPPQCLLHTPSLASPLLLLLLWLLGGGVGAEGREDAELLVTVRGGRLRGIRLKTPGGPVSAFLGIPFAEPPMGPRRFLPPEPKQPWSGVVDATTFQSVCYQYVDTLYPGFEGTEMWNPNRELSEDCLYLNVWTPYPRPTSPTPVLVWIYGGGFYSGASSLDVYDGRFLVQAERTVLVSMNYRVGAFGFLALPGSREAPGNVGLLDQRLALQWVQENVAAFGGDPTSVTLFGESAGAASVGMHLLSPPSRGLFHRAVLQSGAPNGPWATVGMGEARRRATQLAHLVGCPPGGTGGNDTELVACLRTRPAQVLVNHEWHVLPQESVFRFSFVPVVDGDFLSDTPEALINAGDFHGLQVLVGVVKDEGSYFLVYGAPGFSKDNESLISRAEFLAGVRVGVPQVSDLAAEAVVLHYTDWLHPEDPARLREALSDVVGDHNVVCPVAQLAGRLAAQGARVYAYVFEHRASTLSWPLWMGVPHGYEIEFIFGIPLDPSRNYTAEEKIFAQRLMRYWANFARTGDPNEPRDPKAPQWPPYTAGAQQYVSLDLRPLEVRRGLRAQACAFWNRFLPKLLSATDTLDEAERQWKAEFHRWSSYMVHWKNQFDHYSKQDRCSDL
Sequence of Progesterone receptor (Homo sapiens) (P06401 whole entry, looked up): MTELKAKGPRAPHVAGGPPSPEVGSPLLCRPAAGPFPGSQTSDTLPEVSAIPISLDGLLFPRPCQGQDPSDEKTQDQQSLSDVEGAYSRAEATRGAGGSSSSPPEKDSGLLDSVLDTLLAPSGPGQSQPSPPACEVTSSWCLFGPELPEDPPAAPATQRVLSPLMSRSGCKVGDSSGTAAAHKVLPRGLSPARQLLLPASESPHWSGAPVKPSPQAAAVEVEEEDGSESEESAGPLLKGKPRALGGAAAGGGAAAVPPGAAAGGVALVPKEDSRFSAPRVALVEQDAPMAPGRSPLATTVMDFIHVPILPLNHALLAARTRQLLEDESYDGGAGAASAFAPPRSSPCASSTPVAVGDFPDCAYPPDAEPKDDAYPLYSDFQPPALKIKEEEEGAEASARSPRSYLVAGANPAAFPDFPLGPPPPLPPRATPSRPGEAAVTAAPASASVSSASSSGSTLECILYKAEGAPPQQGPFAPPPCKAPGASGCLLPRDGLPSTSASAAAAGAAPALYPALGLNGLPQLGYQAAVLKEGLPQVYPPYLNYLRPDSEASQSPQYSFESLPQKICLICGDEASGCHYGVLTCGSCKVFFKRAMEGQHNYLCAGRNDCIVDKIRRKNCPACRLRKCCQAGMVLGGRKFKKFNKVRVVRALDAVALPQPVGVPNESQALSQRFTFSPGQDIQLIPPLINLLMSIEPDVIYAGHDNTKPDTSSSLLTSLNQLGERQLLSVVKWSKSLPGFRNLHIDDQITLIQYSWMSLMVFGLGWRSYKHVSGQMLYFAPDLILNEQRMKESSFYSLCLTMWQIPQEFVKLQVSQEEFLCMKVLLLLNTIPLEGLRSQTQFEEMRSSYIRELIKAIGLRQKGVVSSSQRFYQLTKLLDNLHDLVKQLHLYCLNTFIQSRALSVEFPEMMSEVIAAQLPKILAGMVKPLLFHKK

Regarding `C[C@]12CC[C@H]3[C@@H](CCC4=CC(=O)CC[C@@H]43)[C@@H]1CC[C@@H]2OC(=O)CCc1ccccc1`, the Potency entry in assay [1], in assay [3], in assay [4], in [5], in assay [7] and in assay [8] was “inactive” throughout. In addition, the Potency result in assay [9], in [10], in assay [11] and in assay [12] was “inactive” each time. The Potency in assay [2] is 1.5 µM (active). Further, the result in assay [6] was inactive.
For `CC(=O)NNc1ccccc1`, the Potency result in [1], in [2], in [4], in assay [5], in assay [7] and in [8] was “inactive” in each case. Also, the Potency entry in assay [10] and in assay [11] was “inactive” each time. Further, the Potency in assay [3] was 30.4 µM (active). Moreover, the call in assay [6] was inactive.
`FC(Cl)(Cl)C(F)(Cl)Cl`: the Potency result in assay [1], in assay [2], in assay [3], in assay [13], in assay [4] and in [5] was “inactive” each time. Further, the Potency result in assay [7], in [8], in assay [9], in assay [10], in [11] and in assay [12] was “inactive” in each case. For the same molecule, the Potency result in assay [14] is “inactive”. Further, in assay [6], the molecule was classed as inactive.
Turning to `CCOP(=S)(S)OCC`, the Potency result in assay [1], in assay [2], in assay [3], in assay [13], in assay [4] and in assay [5] was “inactive” in each case. For the same molecule, the Potency entry in [15], in assay [7], in assay [8], in assay [9], in assay [10] and in assay [11] was “inactive” in each case. Moreover, the result in assay [16] was inactive. The Potency in assay [14] is 16.7 µM (active).
For `CC1(C)CC(=O)CC(C)(C)N1[O]`, the Potency entry in assay [1], in [2], in [3], in assay [13], in assay [4] and in [5] was “inactive” throughout. Besides, the Potency result in assay [15], in assay [7], in [8], in assay [9], in assay [10] and in assay [11] was “inactive” in each case. In addition, the Potency result in assay [12] and in assay [14] was “inactive” each time. Besides, the call in assay [16] was inactive.
Consider `O=S(=O)(Cl)Cl`, for which the Potency entry in assay [1], in assay [2], in [3], in assay [13], in assay [4] and in assay [5] was “inactive” each time. Further, the Potency entry in assay [15], in assay [7], in assay [8], in [9], in assay [10] and in assay [11] was “inactive” in each case. In addition, the Potency entry in assay [12] and in [14] was “inactive” each time. Also, the outcome in assay [6] and in assay [16] was inactive.
Consider `N#CC1(N=NC2(C#N)CCCCC2)CCCCC1`, for which the Potency entry in assay [1], in assay [2], in [3], in [13], in [4] and in assay [5] was “inactive” in each case. Moreover, the Potency result in assay [15], in assay [7], in assay [8], in assay [9], in assay [10] and in [11] was “inactive” each time. Further, the Potency entry in assay [14] is “inactive”. Further, the call in [6] and in assay [16] was inactive.
In the case of `CN(C1CCCCC1)C1CCCCC1`, the Potency result in assay [1], in [2], in [3], in [13], in assay [4] and in assay [5] was “inactive” throughout. The Potency result in [15], in assay [7], in assay [8], in [9], in assay [10] and in assay [11] was “inactive” throughout. In addition, the Potency result in assay [12] and in assay [14] was “inactive” throughout. Besides, the call in [16] was inactive.
